For 40 molecules, outcome and AC50 results are on record in PubChem BioAssay (EPA / NIEHS).

Active and inactive are the calls of the source. The calls were made as follows: active = hit-call score of the fitted dose curve at least 0.9, where 1 is the maximum; inactive = score below 0.9.

A short description of the assay: ATG_AP_2_CIS: Attagene CIS-FACTORIAL HepG2 Assay for human Activator Protein 2 (AP-2) (AID 2282932). Particulars: HepG2 AP-2 cis-reporter, Attagene transcription factor profiling; actives raise or lower the signal. The procedure:
ATG_CIS is a cell-based, multiplexed-readout assay that uses HepG2, a human liver cell line, with measurements taken at 24 hours after chemical dosing in a 24-well plate.ATG_AP_2_CIS is one of 52 assay component(s) measured or calculated from the ATG_CIS assay. It is designed to make measurements of mRNA induction, a form of inducible reporter, as detected with fluorescence intensity signals by Reverse transcription polymerase chain reaction (RT-PCR) and Capillary electrophoresis technology.Data from the assay component ATG_AP_2_CIS was analyzed into 1 assay endpoint. This assay endpoint, ATG_AP_2_CIS, was analyzed with bidirectional fitting relative to DMSO as the negative control and baseline of activity. Using a type of inducible reporter, measures of mRNA for gain or loss-of-signal activity can be used to understand the reporter gene at the transcription factor-level as they relate to the gene TFAP2A and TFAP2B and TFAP2D. Furthermore, this assay endpoint can be referred to as a primary readout, because this assay has produced multiple assay endpoints where this one serves a reporter gene function. To generalize the intended target to other relatable targets, this assay endpoint is annotated to the dna binding intended target family, where the subfamily is basic helix-turn-helix leucine zipper.
Human liver HepG2 cells are transiently transfected with multiple reporter transcription units (MRTUs) in 6-well plates using FuGene 6 reagent (Roche; 3 ml FuGene/1 mg DNA). The MRTU constructs are regulated by a cis-regulating element (promoter). […] A major difference between the CIS and TRANS system is that in CIS activities of endogenous TFs are measured, whereas the TRANS assay evaluates changes in activities of exogenous, chimeric NR-Gal4 proteins. […] At the end of 24 hour incubation, total RNA was isolated using TriZol reagent (Invitrogen). The isolated RNA is then reverse-transcribed using oligo(dT) primer and Mo-MLV reverse transcriptase (Invitrogen) with DNAse I (Ambion) treatment for 30 min. The one-tenth of the produced cDNA was amplified by PCR using Taq DNA polymerase (Invitrogen) and two reporter sequence-specific primers. The PCR products were fluorescently labeled by primer extension with 6-arboxyfluorescein (6-FAM) 5'-labeled reporter sequence-specific primer (2 min at 95 C, 20 s at 68 C and 10 min at 72 C) and these products were digested with 5U of HpaI (New England Biolabs) for 2h at 37 C. The fragments were purified using Qiaquick PCR columns (Qiagen), analyzed on an ABI 3130xL genetic analyzer (Applied Biosystems) with peak positions identified by using a set of X-rhodamine (ROX)-labeled MapMarker1000 molecular weight standards (BioVentures). The raw capillary electrophoresis data was processed using Attagraph software (Attagene).
Regarding `CC(C)(C)NC(N)=O`, the result was inactive.
`CN1[C@@H]2CC(OC(=O)[C@H](CO)c3ccccc3)C[C@H]1[C@@H]1O[C@@H]12` (stereo not given in full): the molecule was classed as inactive.
Consider `CCCCCCCCCOC(C)=O`, for which the molecule was called inactive.
What is called AC50 is the concentration giving half of the maximal activity seen. Turning to `NC(=O)c1ccccc1Cl`, the AC50 was 76.4 µM (active).
As to `CC1CCC(C(C)(C)O)CC1` (stereo not given), the molecule was classed as inactive.
For the molecule `CCC(C)(O)CCC=C(C)C` (stereo not given), the outcome was inactive.
Turning to `CN(C)C(=N)N=C(N)N`, the call was inactive.
For the molecule `C#C[C@]1(O)CC[C@H]2[C@@H]3CCC4=Cc5oncc5C[C@]4(C)[C@H]3CC[C@@]21C`, the result was inactive.
Same read-out and setting: with `Nc1cc([N+](=O)[O-])ccc1Cl` the entry was “inactive”; with `CCCCNC(=O)NS(=O)(=O)c1ccc(C)cc1`, “inactive”; with `C=CC(C)(C)O`, “inactive”.
The same measure, in the same setting: next, `O=c1[nH]c(=O)n([C@H]2CCCO2)cc1F`: “inactive”; `CC1COc2ccccc2N1C(=O)C(Cl)Cl` (stereo not given): “inactive”.
In the case of `Nc1cccc(S(=O)(=O)c2cccc(N)c2)c1`, the outcome was inactive.
Regarding `NNc1nc(-c2ccc(N)cc2)cs1`, the result was inactive.
Turning to `NCCCN1CCOCC1`, the call was inactive.
As for `O=[N+]([O-])c1cc(C(F)(F)F)ccc1Cl`, the result was inactive.
Same read-out and setting: with `OC1OC[C@@H](O)[C@H](O)[C@H]1O` (stereo not given in full) the entry was “inactive”; with `Fc1c(F)c(F)c(Br)c(F)c1F`, “inactive”.
Turning to `CC(C)(COC(=O)c1ccccc1)COC(=O)c1ccccc1`, the outcome was inactive.
With `CCC(=O)OCc1ccccc1`, the molecule was called inactive.
Still for that read-out and setting: next, `CC(CC(C)(C)C)CC(C)(C)CC(C)(C)C` (stereo not given): “inactive”; `CN(C)c1ccc(O)c2c1C[C@H]1C[C@H]3[C@H](N(C)C)C(=O)C(C(N)=O)=C(O)[C@@]3(O)C(=O)C1=C2O`: “inactive”; `C/C=C(\C)C(=O)OCc1ccccc1`: “inactive”.
For `CN(C)CCCN`, the call was inactive.
For the molecule `CCCCCC(CO)CCC` (stereo not given), the molecule was called inactive.
`NCCCCCCN`: the result was inactive.
Take `CC1=CCC2C(C1)C2(C)C` (stereo not given): the result was inactive.
For `Nc1cc(Cl)c(O)c(Cl)c1`, the molecule was classed as inactive.
Turning to `CCCCCCCCC`, the molecule was classed as inactive.
On to `CCCC(=O)OCCC(C)CCC=C(C)C` (stereo not given), for which the outcome was inactive.
Take `CCCCCCCCCCCCN(CCCCCCCCCCCC)CCCCCCCCCCCC`: the result was inactive.
On to `CC(=O)Nc1ccc(CC(=O)O)cc1`, for which the molecule was called inactive.
Regarding `Clc1nc(C(Cl)(Cl)Cl)c(Cl)c(Cl)c1Cl`, the call was inactive.
In the case of `CC1(C)[C@H]2CC[C@]1(C)[C@H](O)C2`, the outcome was inactive.
Still for that read-out and setting: next, `CC(C)C(C)(C)C(C)(C)C(C)(C)S`: “inactive”.
Consider `c1cc(C(c2ccc(OCC3CO3)cc2)c2ccc(OCC3CO3)cc2)ccc1OCC1CO1` (stereo not given), for which the AC50 is 8.7 µM (active).
For `C=C[C@@H](C)CCC=C(C)C`, the molecule was classed as inactive.
On to `CCCCOCCOCCOCCOCCO`, for which the molecule was called inactive.
As for `CCn1c2ccccc2c2cc(N)ccc21`, the molecule was classed as inactive.
